Laboratory results taken from PubChem BioAssay (Tox21).
Inconclusive results are not listed. Calls of active or inactive are those of the source. Calls follow the shape of the dose curve; as a rule, active = well fitted activation curve with a large enough effect in the repeat runs; inconclusive = weak or mixed curves; inactive = flat fitted curve, though single readings scatter.

Experiment: A CellTox Green Cytotoxicity Assay to monitor cytotoxicity in HepG2 cells - 32 hour (AID 1224883); also: nearly all actives have a fitted effect of over 50% in size
Settings: CellTox Green fluorescence; series mostly up to 76.8 µM; cytotoxicity increase: at the top concentration
Text: National Center for Advancing Translational Sciences [NCATS]
NIH Chemical Genomics Center [NCGC]
U.S. Environmental Protection Agency [EPA]
National Institutes of Environmental Health Sciences [NIEHS]
National Toxicology Program [NTP]
Cell-based models are critical for drug discovery. Determining the natural cytotoxic effects resulting from test compounds is an essential research activity. A CellTox Green Cytotoxicity Assay to monitor cytotoxicity in real time of continues cell culture during 40 hours of the compound treatment was used to screen Tox21 10K library compounds in HepG2 cells. CellTox Green Cytotoxicity Assay is a nonlytic, homogeneous, biofluorescent method to measure cytotoxicity in cell culture after experimental manipulation. The assay system uses a proprietary asymmetric cyanine dye that is excluded from viable cells but preferentially stains the dead cell's DNA. […] Viable cells produce no appreciable increases in fluorescence. Therefore, the fluorescence signal produced by the binding interaction with dead cell DNA is proportional to cytotoxicity.
The mixture of HepG2 cell suspension and reagents were dispensed at 600cells/6 ul/well in 1536-well tissue culture treated black solid bottom plates using a Multidrop dispenser. After the assay plates were incubated at a 37 C/5% CO2 incubator for 5 hours, 23 nL of compounds dissolved in DMSO, positive and negative controls was transferred to the assay plate by a pintool work station. The plates were incubated at 37 C for 40 hours. The fluorescence intensity were measured at 0h, 8h, 16h, 24h, 32h and 40h time points using ViewLux plate reader during compound treatment.
% is scaled to controls: 0 for no effect and ±100 for the full control effect; potency is read from the fitted curve at half-maximal effect.

SMILES	cytotoxicity increase	Potency
O=C[C@H](O)[C@H](O)[C@H](O)CO	0.259% (inactive)	
CC(=O)Oc1ccc(C2(c3ccc(OC(C)=O)cc3)C(=O)Nc3ccccc32)cc1	6.44% [at 35.3 µM] (inactive)	
C=CC(=C)CC/C=C(\C)CCC=C(C)C	2.06% [at 15.8 µM] (inactive)	
CCc1c(C(=O)O)c(=O)cnn1-c1ccc(Cl)cc1	0.152% (inactive)	
O=C1OC(=O)c2cccc3cccc1c23	3.72% (inactive)	
CCCCCCCCCCCCCCCC	-5.8% (inactive)	
Cc1ccc(O)cn1	-0.977% (inactive)	
C=C(C)C(=O)OCCC[Si](Cl)(Cl)Cl	-15.1% (inactive)	
CC(COC(=O)c1ccccc1)OC(=O)c1ccccc1 (stereo not given)	-2.36% (inactive)	
CCCCCCCCCCCC(=O)N(CC)CC	20% (inactive)	
CCNc1nc(NC(C)CC)nc(OC)n1 (stereo not given)	1.54% (inactive)	
CC1CCCNC1 (stereo not given)	1.51% (inactive)	
COc1ccc(C#N)cc1	8.21% (inactive)	
CC(C)(C)C1=CC(=O)C=C(C(C)(C)C)C1=O	-0.224% (inactive)	
CN1CCN(C2Cc3ccccc3Sc3ccc(Cl)cc32)CC1 (stereo not given)		23.9 µM (active)
CC(C)=CCCC(C)CCOC(=O)C(C)C (stereo not given)	-9.14% (inactive)	
Oc1c(Br)cc(Br)c2cccnc12	9.62% [at 35.3 µM] (inactive)	
CCCCCCCCCCOCC(O)CN (stereo not given)		13.4 µM (active)
Cc1cc(=O)[nH]c(=O)[nH]1	1.04% (inactive)	
CCCCCCCCCCCCN(CCO)CCO		17.3 µM (active)

SMILES	cytotoxicity increase	Potency
C=CC(C)C#N (stereo not given)	-16.8% (inactive)	
CCN(CC)CCNc1ccc(CO)c2sc3ccccc3c(=O)c12		13.4 µM (active)
N#CSCSc1nc2ccccc2s1		24.5 µM (active)
C=CC(C)(CCC=C(C)C)OC(=O)/C=C/c1ccccc1 (stereo not given)		43.6 µM (active)
CC(C)CCOCCC(C)C	-14.4% (inactive)	
Cc1cccc(C)c1NC(=O)CN1CCN(CCCC(c2ccc(F)cc2)c2ccc(F)cc2)CC1		23.9 µM (active)
Oc1cc2ccccc2cc1O	-10.3% (inactive)	
O=C(O)CCn1c2c(c3ccccc31)C[C@H](NS(=O)(=O)c1ccc(F)cc1)CC2	-16.2% [at 35.3 µM] (inactive)	
C(=C/c1ccccc1)/c1ccccc1	7.62% (inactive)	
S=C(SSSSSSC(=S)N1CCCCC1)N1CCCCC1	16.8% [at 15.8 µM] (inactive)	
COc1cc(C(=O)NS(=O)(=O)c2ccccc2C)ccc1Cc1cn(C)c2ccc(NC(=O)OC3CCCC3)cc12	3.93% [at 35.3 µM] (inactive)	
O=CC1CC1	-8.49% (inactive)	
CCCCCCCCC(C)=O	-10.7% (inactive)	
CC1CCCCN1CCCOC(=O)c1ccc(OC2CCCCC2)cc1 (stereo not given)		26.8 µM (active)
CNC(=S)NN	26% (inactive)	
CC1(C)C(=O)N(CO)C(=O)N1CO	-2.67% (inactive)	
C=C(C)CCCC	-1.54% (inactive)	
CC(C)(C)CC(C)(C)c1ccccc1O		27.7 µM (active)
CCCCCCCCCCCCCCNCCO		7.56 µM (active)
c1cc2c3c(c1)ccc1cccc(c13)C2	0.0764% (inactive)	
